Measurements from PubChem BioAssay (NCATS).
Unmarked numbers belong to inactive results. Active and inactive are the calls of the source. The call rests on the fitted dose curve; in most records, active means well fitted curve in the direction sought with a large enough effect; inconclusive means small, poorly fitted or top-dose-only effect, or another doubt; inactive means no such curve, though single readings can be large or run the other way.

Test: qHTS for compounds that reverse cellular toxicity of Amyloid beta (A-beta) peptide in yeast: LOPAC Validation Assay (AID 720559)
Conditions: yeast expressing A-beta; series mostly up to 46.1 µM; growth rescue, positive = activation: at the top concentration
Text: The A-beta peptide is produced by the processing of the amyloid precursor protein (APP) by two proteases, beta and gamma secretases. […] A-beta42 is regarded as the most amyloidogenic form due to its hydrophobicity; however, precisely how A-beta42 induces neurotoxicity is unclear. To understand further this biology and its potential therapeutic implications for human neurodegenerative disease, a quantitative high-throughput screen for compounds that reverse the cellular toxicity of the A-beta peptide was developed.
A yeast based screen was used because it recapitulates the salient feature of protein mis-folding disorder accurately. This cell-based phenotypic screen provides a significant, unbiased advantage by letting the compounds and models inform us which proteins or pathways are most relevant. The ideal chemical candidates would therefore have activity in both our primary yeast and secondary neuronal toxicity assays, as well as in mouse models. They will be valuable tools for dissecting diverse protein homeostasis pathologies and could potentially become the focus for future pre-clinical development. For this […] assay, inhibition of A-beta rescues the toxic effect in the yeast cell, resulting in increase of signals.
NIH Chemical Genomics Center [NCGC]
NIH Molecular Libraries Probe Centers Network [MLPCN]
Assay Submitter (PI): Susan Lindquist, Whitehead Institute, Massachusetts Institute of Technology
[1] Vassar R,et al (1999). Beta-secretase cleavage of Alzheimer's amyloid precursor protein by the transmembrane aspartic protease BACE. Science. 286: 735-741.
[2] Yan R, et al (1999). Membrane-anchored aspartyl protease with Alzheimer's disease beta-secretase activity. Nature.
Two and a half microliter / well of yeast growth medium were dispensed in a 1536 assay plate. Compounds were pinned using the Kalypsys robotic system followed by addition of 2.5 uL / well yeast solution. The assay plates were incubated at 30 C. After 48 hr, the absorbance signal at 600 nm was obtained using the PerkinElmer ViewLux plate reader to assess yeast growth. The data was normalized to the positive control of an equimolar mixture of ferric chloride (FeCl3) and clioquinol and to the negative control DMSO.

For `CC(=O)N1CCN(c2ccc(OC[C@H]3CO[C@](Cn4ccnc4)(c4ccc(Cl)cc4Cl)O3)cc2)CC1`, which “growth rescue, positive = activation” value is on record?
The value was -48.1%.

For `C=C(C)[C@H]1CN[C@H](C(=O)O)[C@H]1CC(=O)O`, which “growth rescue, positive = activation” value is on record?
Its value is -1.26%.

With `CCCCC/C=C\C/C=C\C/C=C\C/C=C\CCCC(=O)NCC(=O)O` as the molecule, how does the “growth rescue, positive = activation” value read?
The value was 3.34%.

Which outcome does the source give for `CC(C)N(CCC(C(N)=O)(c1ccccc1)c1ccccn1)C(C)C` (stereo unspecified) here?
The outcome was “inactive”.

With `CC(C)c1cccc(C(C)C)c1O` as the molecule, how does the “growth rescue, positive = activation” value read?
Its value is -3.43%.

Which “growth rescue, positive = activation” value does the source give for `CCC1(c2ccc(N)cc2)CCC(=O)NC1=O` (stereo unspecified) here?
Its value is 0.448%.

With `CN1C(=O)CCS(=O)(=O)C1c1ccc(Cl)cc1` (stereo unspecified) as the molecule, how does the “growth rescue, positive = activation” value read?
The value was -2.93%.

With `O=P1(N(CCCl)CCCl)NCCCO1` (stereo unspecified) as the molecule, how does the “growth rescue, positive = activation” value read?
Its value is -2.09%.

Which “growth rescue, positive = activation” value does the source give for `NCCc1ccc(O)cc1` here?
Its value is -2.82%.

For `O=C(CCCN1CCC2(CC1)C(=O)NCN2c1ccccc1)c1ccc(F)cc1`, which “growth rescue, positive = activation” value is on record?
The value was -8.58%.

Which “growth rescue, positive = activation” value does the source give for `COc1ccc2c(c1OC)C(=O)O[C@H]2[C@@H]1c2cc3c(cc2CCN1C)OCO3` here?
Its value is 2.42%.

Which “growth rescue, positive = activation” value does the source give for `CC(NC(C)(C)C)C(=O)c1cccc(Cl)c1` (stereo unspecified) here?
The value was 4.31%.

For `O=C(O)CCCc1ccc(N(CCCl)CCCl)cc1`, which “growth rescue, positive = activation” value is on record?
Its value is -0.288%.

For `Cc1ncsc1CCCl`, which “growth rescue, positive = activation” value is on record?
The value was -4.27%.

Which “growth rescue, positive = activation” value does the source give for `O=c1[nH]oc2c1CCNC2` here?
The value was -2.12%.

For `CC(C)(C)NCC(O)c1ccccc1Cl` (stereo unspecified), which “growth rescue, positive = activation” value is on record?
Its value is -4.42%.
